From PubChem BioAssay AID1159580 (chemical genetic matrix, 2015)
Out of some 5,500 compounds screened, about 2,000 (36%) were called active. Another 18% or so got no clear call; they are omitted. Cut-off read from the data, not from the text of the source: active = normalized growth mostly below about 0.91 (no sharp cut-off); inconclusive = no clear call, values can overlap the other calls; inactive = mostly above about 0.92. This is one part of the list.

Test: chemical genetic growth profiling, strain panel (AID 1159580);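 note: tested at 20 µM; growth read once vehicle control cultures reached saturation at 30 °C; 1 = growth at the plate median or of vehicle wells; lower values mean less growth of the strain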
Settings: growth OD

Measured: normalized growth

Cc1cc(C(C)(C)C)c(O)c(C(C)(C)C)c1
inactive: S. cerevisiae deletion strains, locus YJR075W, strain HOC1, active compounds read low 0.929 | S. cerevisiae deletion strains, locus YKL009W, strain mrt4, active compounds read low 1 | S. cerevisiae deletion strains, locus YKL068W, active compounds read low 0.978 | S. cerevisiae deletion strains, locus YKL085W, strain MDH1 (second series), active compounds read low 1 | S. cerevisiae deletion strains, locus YKL085W, strain MDH1, active compounds read low 1 | S. cerevisiae deletion strains, locus YKL160W, strain elf1, active compounds read low 1 | S. cerevisiae deletion strains, locus YKL190W, strain CNB1, active compounds read low 0.96 | S. cerevisiae deletion strains, locus YKR001C, strain vps1, active compounds read low 0.927 | S. cerevisiae deletion strains, locus YKR026C, strain gcn3, active compounds read low 0.978 | S. cerevisiae deletion strains, locus YKR091W, strain srl3, active compounds read low 0.986 | S. cerevisiae deletion strains, locus YLL001W, strain dnm1, active compounds read low 0.99 | S. cerevisiae deletion strains, locus YLL026W, active compounds read low 0.954 | S. cerevisiae deletion strains, locus YLL041C, strain sdh2, active compounds read low 0.978 | S. cerevisiae deletion strains, locus YLR027C, strain aat2, active compounds read low 0.932 | S. cerevisiae deletion strains, locus YLR039C, strain RIC1, active compounds read low 0.861 | S. cerevisiae deletion strains, locus YLR058C, strain SHM2, active compounds read low 0.964 | S. cerevisiae deletion strains, locus YLR102C, strain apc9, active compounds read low 0.989 | S. cerevisiae deletion strains, locus YLR258W, strain gsy2, active compounds read low 0.997 | S. cerevisiae deletion strains, locus YLR262C, strain YPT6 (second series), active compounds read low 0.956 | S. cerevisiae deletion strains, locus YLR262C, strain YPT6, active compounds read low 0.85 | S. cerevisiae deletion strains, locus YLR268W, strain sec22, active compounds read low 0.944 | S. cerevisiae deletion strains, locus YLR320W, strain mms22, active compounds read low 0.904 | S. cerevisiae deletion strains, locus YLR330W, strain CHS5, active compounds read low 0.99 | S. cerevisiae deletion strains, locus YLR342W, strain FKS1 (second series), active compounds read low 1.09 | S. cerevisiae deletion strains, locus YLR342W, strain FKS1, active compounds read low 0.975 | S. cerevisiae deletion strains, locus YLR357W, strain rsc2, active compounds read low 0.966 | S. cerevisiae deletion strains, locus YLR370C, strain arc18, active compounds read low 0.986 | S. cerevisiae deletion strains, locus YLR371W, strain rom2, active compounds read low 1.01 | S. cerevisiae deletion strains, locus YLR384C, strain iki3, active compounds read low 0.971 | S. cerevisiae deletion strains, locus YLR418C, strain cdc73, active compounds read low 0.855 | S. cerevisiae deletion strains, locus YML016C, strain PPZ1, active compounds read low 0.997 | S. cerevisiae deletion strains, locus YML032C, strain rad52, active compounds read low 0.973 | S. cerevisiae deletion strains, locus YML120C, strain ndi1, active compounds read low 0.938 | S. cerevisiae deletion strains, locus YML124C, strain tub3, active compounds read low 0.995 | S. cerevisiae deletion strains, locus YMR058W, strain fet3, active compounds read low 0.968 | S. cerevisiae deletion strains, locus YMR078C, strain ctf18, active compounds read low 0.995 | S. cerevisiae deletion strains, locus YMR125W, strain sto1, active compounds read low 0.989 | S. cerevisiae deletion strains, locus YMR129W, active compounds read low 1 | S. cerevisiae deletion strains, locus YMR205C, strain PFK2, active compounds read low 0.998 | S. cerevisiae deletion strains, locus YMR223W, strain ubp8, active compounds read low 0.958 | S. cerevisiae deletion strains, locus YMR231W, strain pep5, active compounds read low 0.989 | S. cerevisiae deletion strains, locus YMR263W, strain SAP30, active compounds read low 0.898 | S. cerevisiae deletion strains, locus YMR307W, strain GAS1, active compounds read low 0.901 | S. cerevisiae deletion strains, locus YNL067W, strain RPL9B, active compounds read low 0.926 | S. cerevisiae deletion strains, locus YNL071W, strain lat1, active compounds read low 0.997 | S. cerevisiae deletion strains, locus YNL128W, strain TEP1, active compounds read low 0.874 | S. cerevisiae deletion strains, locus YNL153C, strain GIM3, active compounds read low 0.917 | S. cerevisiae deletion strains, locus YNL183C, strain NPR1, active compounds read low 0.938 | S. cerevisiae deletion strains, locus YNL209W, strain ssb2, active compounds read low 0.993 | S. cerevisiae deletion strains, locus YNL248C, strain rpa49, active compounds read low 0.904 | S. cerevisiae deletion strains, locus YNL250W, strain rad50, active compounds read low 0.993 | S. cerevisiae deletion strains, locus YNL271C, strain bni1, active compounds read low 1 | S. cerevisiae deletion strains, locus YNL298W, strain CLA4, active compounds read low 0.962 | S. cerevisiae deletion strains, locus YNL307C, strain MCK1, active compounds read low 0.98 | S. cerevisiae deletion strains, locus YNL322C, strain KRE1 (second series), active compounds read low 1.01 | S. cerevisiae deletion strains, locus YNL322C, strain KRE1, active compounds read low 0.975 | S. cerevisiae deletion strains, locus YNR049C, strain mso1, active compounds read low 0.982 | S. cerevisiae deletion strains, locus YNR052C, strain pop2, active compounds read low 1 | S. cerevisiae deletion strains, locus YOL006C, strain TOP1, active compounds read low 0.888 | S. cerevisiae deletion strains, locus YOL147C, strain pex11, active compounds read low 0.996 | S. cerevisiae deletion strains, locus YOR001W, strain rrp6, active compounds read low 0.916 | S. cerevisiae deletion strains, locus YOR061W, strain CKA2, active compounds read low 0.966 | S. cerevisiae deletion strains, locus YOR069W, strain VPS5, active compounds read low 0.997 | S. cerevisiae deletion strains, locus YOR070C, strain gyp1, active compounds read low 0.957 | S. cerevisiae deletion strains, locus YOR080W, strain dia2, active compounds read low 0.99 | S. cerevisiae deletion strains, locus YOR083W, strain WHI5, active compounds read low 0.986 | S. cerevisiae deletion strains, locus YOR106W, strain vam3, active compounds read low 0.966 | S. cerevisiae deletion strains, locus YOR136W, strain idh2, active compounds read low 0.974 | S. cerevisiae deletion strains, locus YOR144C, strain elg1, active compounds read low 0.987 | S. cerevisiae deletion strains, locus YOR184W, strain ser1, active compounds read low 1.01 | S. cerevisiae deletion strains, locus YOR231W, strain MKK1, active compounds read low 0.916 | S. cerevisiae deletion strains, locus YOR265W, strain rbl2, active compounds read low 0.992 | S. cerevisiae deletion strains, locus YOR270C, strain vph1, active compounds read low 0.84 | S. cerevisiae deletion strains, locus YOR290C, strain snf2, active compounds read low 0.954 | S. cerevisiae deletion strains, locus YOR316C, strain cot1, active compounds read low 0.992 | S. cerevisiae deletion strains, locus YPL051W, strain arl3, active compounds read low 0.954 | S. cerevisiae deletion strains, locus YPL055C, strain LGE1, active compounds read low 0.798 | S. cerevisiae deletion strains, locus YPL078C, strain atp4, active compounds read low 0.99 | S. cerevisiae deletion strains, locus YPL106C, strain sse1, active compounds read low 0.917 | S. cerevisiae deletion strains, locus YPL240C, strain hsp82, active compounds read low 0.985 | S. cerevisiae deletion strains, locus YPL241C, strain CIN2, active compounds read low 0.98 | S. cerevisiae deletion strains, locus YPL256C, strain CLN2, active compounds read low 0.922 | S. cerevisiae deletion strains, locus YPR119W, strain clb2, active compounds read low 0.995 | S. cerevisiae deletion strains, locus YPR141C, strain kar3, active compounds read low 0.97 | S. cerevisiae deletion strains, locus YPR163C, strain tif3, active compounds read low 0.981 | S. cerevisiae deletion strains, locus YPR167C, strain met16, active compounds read low 0.985 | S. cerevisiae deletion strains, strain wtn01, active compounds read low 0.938 | S. cerevisiae strains, strain wild type, active compounds read low 0.933
active: S. cerevisiae deletion strains, locus YLR113W, strain HOG1, active compounds read low 0.85 | S. cerevisiae deletion strains, locus YLR221C, strain rsa3, active compounds read low 0.853 | S. cerevisiae deletion strains, locus YNL233W, strain BNI4, active compounds read low 0.844 | S. cerevisiae deletion strains, locus YOL012C, strain htz1 2.14 [resistant]
